Experimental data from the supplement of paper PMC3334620.
In all, about 33,000 sequences were measured (“E-score (-0.5 to 0.5)”: median about -0.041, highest 2% from about 0.37 on). What follows is part of a selection rich in the highest values, with near analogues and random picks from the rest.

target: T1, Ecm22 (UniProt Q05958); assay: PBM E-score (8-mer binding enrichment) (E-score (-0.5 to 0.5)); higher = stronger / more preferred TF binding; conditions: protein concentration: 200 nM; construct: GST-full length
T1 sequence: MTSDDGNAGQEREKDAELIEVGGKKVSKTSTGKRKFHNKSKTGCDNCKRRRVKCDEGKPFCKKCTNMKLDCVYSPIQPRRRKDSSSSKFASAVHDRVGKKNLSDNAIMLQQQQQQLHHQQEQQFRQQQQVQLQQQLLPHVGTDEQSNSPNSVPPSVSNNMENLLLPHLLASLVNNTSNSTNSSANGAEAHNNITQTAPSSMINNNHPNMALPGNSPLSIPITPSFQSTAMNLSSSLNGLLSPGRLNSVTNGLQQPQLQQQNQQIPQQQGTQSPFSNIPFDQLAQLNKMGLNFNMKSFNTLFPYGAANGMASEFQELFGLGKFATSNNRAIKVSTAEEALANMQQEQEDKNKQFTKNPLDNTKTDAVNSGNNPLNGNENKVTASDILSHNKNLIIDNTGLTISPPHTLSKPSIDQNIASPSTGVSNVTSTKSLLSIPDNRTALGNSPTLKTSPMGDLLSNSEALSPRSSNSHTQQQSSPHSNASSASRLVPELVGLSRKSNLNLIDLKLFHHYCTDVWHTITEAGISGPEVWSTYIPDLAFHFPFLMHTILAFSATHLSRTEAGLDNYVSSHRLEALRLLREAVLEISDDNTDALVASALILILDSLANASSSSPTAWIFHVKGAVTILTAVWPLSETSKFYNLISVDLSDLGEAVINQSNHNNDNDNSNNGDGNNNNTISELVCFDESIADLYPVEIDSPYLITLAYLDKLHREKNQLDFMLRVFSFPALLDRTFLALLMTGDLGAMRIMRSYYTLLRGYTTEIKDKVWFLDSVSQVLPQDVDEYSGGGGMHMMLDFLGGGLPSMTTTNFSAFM
Experimental: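 Universal 'all 10-mer' protein binding microarrays (Agilent AMADID 015681) probed with GST-tagged S. cerevisiae TFs (full-length or DBD) made by in vitro transcription/translation (PURExpress), about 100-200 nM. Bound TF was detected with fluorescent anti-GST. Each ungapped 8-mer (which stands for itself and its reverse complement) is scored by the PBM enrichment score (E-score), a modified Wilcoxon-Mann-Whitney statistic from -0.5 to +0.5, computed with the Universal PBM Analysis Suite. Scale: above 0.35 generally sequence-specific binding.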

Sequence | PBM E-score
CACTCGTA | 0.458
CGGTATAG | 0.0179
TATTACGA | 0.389
GTAAACCA | 0.0466
ATGCTGAG | -0.31
CCAGAGAA | 0.0432
ATACAGAG | -0.0254
ATCGAGGA | 0.115
GTTCGTCA | 0.0919
AAAATACC | 0.0602
AAAGCTCT | -0.258
GCGTATTA | 0.031
AGCATCAG | -0.0729
GAATTGTC | -0.0741
AACGAGTA | 0.433
AAAGATGT | -0.0546
AGTCGTGC | -0.0872
CTACGATA | 0.311
ATGGTTCA | 0.0295
GGCATTCA | -0.0839
CAGTCGTC | -0.109
GAGCCACA | -0.0887

Sequence | PBM E-score
ACACAGTA | -0.0309
CATCGTAA | 0.381
ACCCTCGT | 0.449
ACGTCGTA | 0.464
CCATACGG | 0.345
ATAAGGAG | -0.0163
ACACGATG | 0.17
TTCGACAA | 0.0503
TAAACGGA | 0.433
GTCGGTTA | 0.369
CCAAGCCC | -0.117
CGAAGGCG | 0.124
GACGTAAA | 0.154
AAGGTACG | 0.434
CAAAAGTA | -0.0653
ACCGCTAA | 0.144
AACGAAAC | 0.389
CCGTACAC | 0.33
CTAACGAC | 0.282
CGCGTTCA | 0.185
CCCCCTGC | -0.162
ACGTTTAC | 0.304

Sequence | PBM E-score
CATACAAG | -0.122
ATTTATAC | 0.401
ACCGTCGT | 0.404
TAATCCTA | 0.00777
GGCGTAGA | 0.0225
TCCTTAAA | -0.1
AACGATGT | 0.396
ACTCCAAC | -0.175
CACGACAA | 0.09
CGTACCTA | 0.441
CCGAGGTA | 0.176
GAAGCAGA | -0.215
AGAGTACG | 0.257
AAGCCGAG | 0.0901
CCGTATTA | 0.316
TGGCACCA | -0.213
CTACTGCA | -0.158
ACGTCGCG | 0.162
GACGAACA | 0.0113
AGTACAAC | 0.0262
CGTTTCCC | 0.261
AAATCGTG | 0.0433

Sequence | PBM E-score
AACATCCG | 0.158
CACGAAAG | -0.0739
CAGTCGGA | -0.067
ACGATCGC | 0.327
AGTATGAA | 0.0349
ACTATACG | 0.463
TACGAGCA | 0.467
ATTGCGCG | 0.148
GAAGGTTA | -0.016
GGCAACCA | -0.0847
CTACGAAA | 0.302
AGGCCCAT | -0.148
GCTTCGTA | 0.441
GAGTACGA | 0.426
GAAACGGA | 0.256
CCGAGTTA | 0.0641
AATCGTAG | 0.211
CGACCTCG | 0.183
CGAACGCG | 0.198
AGATAGGG | -0.127
GCGACGCA | 0.173
